Source: PubChem BioAssay (NCI)
This is part of a sample that, as a whole, favours compounds with a hit. Of some 83,000 tested, about 20% had one in any assay.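 96-well plates, one dose, 48 hours. Percent growth reported; active if below 10.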 Unmarked numbers belong to inactive results. Active and inactive are the calls of the source.

The molecules below were run on NCI-H522 lung (assay: NCI-60 one-dose screen, 48 h (100 = growth as untreated, 0 = no growth, -100 = all killed)). Settings: 10 µM unless noted.

Compared with `O=C(NNC(=O)c1ccc(-n2cc(-c3ccccc3)nn2)cc1)Nc1ccccc1`, `CC(=O)N(N=Nc1ccccc1)c1cccc2ccccc12` is lower in growth: 108% for the first, 75.1% for the second.

First: O=Nc1c(-c2c(O)[nH]c3ncccc23)[nH]c2ccccc12
Second: CC1(c2ccccc2O)NN=C(/N=C/c2cccc([N+](=O)[O-])c2)N1C(Cc1c[nH]c2ccccc12)C(=O)O (stereo not drawn)
The growth of the first is lower: 47.6% for the first, 70.2% for the second.

First: CCN1CC(=O)N(/N=C2\C(=O)Nc3ccccc32)C1=S
Second: CC1=Nc2cnc(Nc3ccc(OCCN4CCCCC4)cc3)nc2Nc2ccccc21
The growth of the first is higher: 85.4% for the first, 70.7% for the second.

Compared with `CN(C)C1CCN(Cc2ccc(NC(=O)c3cncc(C#Cc4cnc(N)c5ncccc45)c3)cc2C(F)(F)F)CC1`, `C#CCOc1ccc2ncnc(Nc3cccc(NC(=O)C=C)c3)c2c1` is lower in growth: 84.9% for the first, 50.3% for the second.

Going from `Cn1cc(-c2nonc2-c2c[nH]c3ccc(Br)cc23)c2cc(Br)ccc21` to `COc1ccc(-c2nnc3n(C)c(=O)c4ccccc4n23)cc1N`, the growth falls from 24.3% to 18.8%.

Compared with `O=C(CN1C(=O)CCC1=O)Nc1ncc(Cc2ccc(F)cc2)s1`, `CN1C(=O)/C(=C/c2ccc(C(=O)Nc3ncc(Cc4ccc(Cl)cc4)s3)cc2)SC1=S` is lower in growth: 99% for the first, 36.4% for the second.

Going from `CN1CCN(C(=O)OCc2ccc3c(Cl)cc(Cl)c(O)c3n2)CC1` to `Cc1cc2c(O)c(-c3cc(Cl)ccc3Cl)c3sc(=O)oc3c2cc1C`, the growth falls from 79.6% to 26.4%.

First: O=C(O)[C@@H]1c2ccccc2-c2ccccc2[C@H]1C(=O)O
Second: O=c1oc2ccccc2cc1C1=NN=C(SCc2ccccc2)SC1
The growth of the first is higher: 91% for the first, 89.2% for the second.

Compared with `Clc1ccc(Sc2cnc(-c3ccccc3)o2)cc1`, `Cc1ccc(/C=N/Nc2nc(Nc3ccccc3)nc(-n3nc(C)cc3C)n2)cc1` is lower in growth: 99.2% for the first, 15.7% for the second.

Going from `C=C(C)[C@@H]1CC[C@]2(C(=O)NCC#CCN3CCN(C)CC3)CC[C@]3(C)[C@H](CC[C@@H]4[C@@](C)(CCC#N)[C@H](C(=C)C)CC[C@]43C)[C@@H]12` to `Cc1cccc(Cl)c1NC(=O)c1ccc2nc(NC(=O)NCCN(C)C)sc2c1`, the growth rises from 68.5% to 77.5%.

Compared with `COc1ccc(/C(C)=C(/c2ccc(OCCCN(C)C)cc2)c2ccc(OC(=O)Cc3ccccc3)cc2)cc1`, `Cc1ccc(CNc2ccc(Cl)cc2NCc2ccc(C)c(O)c2)cc1O` is lower in growth: 57.5% for the first, 12.5% for the second.

First: CCOC(=O)C1=C(NC)OCC1=O
Second: CCCc1cc(NC)nc(S(=O)(=O)CC)n1
The growth of the first is higher: 96.7% for the first, 95.9% for the second.

Going from `Cc1nc(N2CCOCC2)sc1S(N)(=O)=O` to `CCn1c(=S)sc2c(Nc3ccc(F)cc3)nc(-c3cccnc3)nc21`, the growth falls from 92.8% to 40.5%.

`Cc1cccnc1NC(=S)Nc1ncccc1C` gave a growth of 88.9%.

For `COc1ccc(-c2csc(N(C(=O)N3CCN(c4cc5c(cc4F)c(=O)c(C(=O)O)cn5C4CC4)CC3)c3ccccc3)n2)cc1`, the growth was -21.8% (active).
`S=C(Nc1ccc(-c2nc(N3CCOCC3)c3cccn3n2)cc1)Nc1cccnc1` was tested, and the growth was 4.32% (active).
`COc1cc(-n2cc(-c3cc(O)c(C/C=C(\C)CCC=C(C)C)c(O)c3)nn2)cc2c1O[C@]1(C)CC[C@@H](O)C(C)(C)[C@H]1C2` was tested, and the growth was -26.6% (active).
`N#C/C(=C\c1ccc(Br)cc1)n1nnc2ccc(F)cc21` was tested, and the growth was -18.2% (active).
For `CCN(CC)CCNC(=O)c1cn2ncnc(Oc3ccc(NC(=O)Nc4ccc(Cl)c(C(F)(F)F)c4)c(F)c3)c2c1C`, the growth was -52.3% (active).
For `Cc1ccc(-c2nc(N3CCNCC3)c3oc(-c4ccccc4)nc3n2)cc1`, the growth was -81.8% (active).
For `N=C(N)c1ccc(-c2ccc(-c3cc(Cl)cc(Cl)c3)o2)o1`, the growth was -70.4% (active).
With `CC1=C(CCC(C)N(C)Cc2ccc(OCCCN3CCCC3)cc2)C(C)(C)CCC1` (stereo not drawn) the growth was -52.2% (active).
With `CC(O)c1cnc(/C=C2\SC(=S)N(Cc3ccccc3)C2=O)s1` (stereo not drawn) the growth was 0.337% (active).
`NC(=O)c1c(NC(=O)c2ccccc2)sc2c1CCC(=O)C2` was tested, and the growth was -9.03% (active).
For `COc1cc(C(=O)n2nc(N3CCN(C)CC3)c3cc(N)ccc32)cc(OC)c1OC`, the growth was -7.31% (active).
